Measured values published in PubChem BioAssay AID493035 (The Scripps Research Institute Molecular Screening Center, 2011).
Screen size: about 2,000 compounds; about 45 (2%) were called active. Many of the other results were omitted from the sample, so actives are more common in it than they were. Unmarked numbers belong to inactive results.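 Rule for the calls: active = inhibition above the mean of all tested compounds plus 3 SD (cut at about 49% in these data); inactive = the rest.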

What follows are molecules tested against Perilipin-5 (Homo sapiens) + 1-acylglycerol-3-phosphate O-acyltransferase ABHD5 (Homo sapiens) (UniProt Q00G26+Q8WTS1) (assay: blockers of ABHD5 binding to perilipin-5 – cell lysate, split luciferase complementation, luminescence, NIH validation set, pilot screen (AID 493035;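 note: 0% = DMSO only wells while the 100% control is not stated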)). Conditions: split G. princeps luciferase complementation, lysates, 4 h; at 7.9 µM, active compounds read high.
Perilipin-5 (Homo sapiens) + 1-acylglycerol-3-phosphate O-acyltransferase ABHD5 (Homo sapiens), sequence (Q00G26 whole entry, looked up): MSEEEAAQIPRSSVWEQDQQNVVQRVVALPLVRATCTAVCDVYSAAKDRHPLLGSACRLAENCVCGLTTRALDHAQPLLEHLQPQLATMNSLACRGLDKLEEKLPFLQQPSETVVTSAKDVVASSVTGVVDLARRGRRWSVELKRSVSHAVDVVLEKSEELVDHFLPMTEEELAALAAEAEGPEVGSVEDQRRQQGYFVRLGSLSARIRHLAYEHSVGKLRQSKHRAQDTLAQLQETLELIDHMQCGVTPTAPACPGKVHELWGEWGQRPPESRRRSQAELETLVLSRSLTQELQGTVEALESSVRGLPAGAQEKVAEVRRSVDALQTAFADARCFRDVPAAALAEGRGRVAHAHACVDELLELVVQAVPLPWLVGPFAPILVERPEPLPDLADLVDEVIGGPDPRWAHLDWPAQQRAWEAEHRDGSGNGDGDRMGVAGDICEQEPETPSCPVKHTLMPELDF
Perilipin-5 (Homo sapiens) + 1-acylglycerol-3-phosphate O-acyltransferase ABHD5 (Homo sapiens), sequence (Q8WTS1 whole entry, looked up): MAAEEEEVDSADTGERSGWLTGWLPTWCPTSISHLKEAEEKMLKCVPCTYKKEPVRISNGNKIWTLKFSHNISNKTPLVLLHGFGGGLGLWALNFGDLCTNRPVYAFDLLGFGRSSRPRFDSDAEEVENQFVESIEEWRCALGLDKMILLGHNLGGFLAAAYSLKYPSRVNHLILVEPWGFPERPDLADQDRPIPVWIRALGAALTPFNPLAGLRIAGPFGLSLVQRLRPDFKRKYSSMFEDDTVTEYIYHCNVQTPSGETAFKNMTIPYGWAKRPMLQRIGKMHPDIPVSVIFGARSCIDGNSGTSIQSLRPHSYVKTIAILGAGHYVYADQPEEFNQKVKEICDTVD

SMILES | inhibition
CCOC(=O)C(Cc1cc(C(C)=O)ccc1OC(C)C)C(=O)OCC | -3.49%
O=C(/C=C/c1ccccc1)c1ccccc1 | 69.7% (active)
CC(C)(C)C(=O)N1CCCC1C(=O)O (stereo not drawn) | -7.48%
CCOC(=O)C1=C(C)N[C@@]2(O)c3ccccc3C(=O)[C@@]12O | 10.3%
O=C(NCCO)c1ccc2[nH]c3ccccc3c2c1 | -4.84%
COc1ccc(/C=C/C(=O)c2cc3cccc(OC)c3oc2=O)cc1 | 69.5% (active)
Cc1ccc2[nH]c3c(=O)n(CCCN4CCN(C)CC4)cnc3c2c1 | -5.12%
COc1c(C)cc(C(=O)C2CCCN(Cc3ccc(Oc4ncccn4)cc3)C2)cc1C (stereo not drawn) | -0.46%
CCc1c(C)c2ccc(OCC(=O)OC(C)C)c(C)c2oc1=O | -3.95%
O=C(COc1ccc2ccc(=O)oc2c1)c1ccccc1 | -3.28%
COc1ccc(C2CC(c3c(O)cc(C)oc3=O)=NCCS2)c(OC)c1 (stereo not drawn) | 22.5%
CC1(C)C2CCC1(C(=O)O)c1nc3ccccc3nc12 (stereo not drawn) | -0.64%
O=C(Nc1ccc(Oc2c(F)c(F)c(F)c(F)c2F)cc1)OC1CCN2Cc3ccccc3N=C12 (stereo not drawn) | 69.3% (active)
Cc1ccc(C(=O)O)cc1NC(=O)c1cccs1 | -5.26%
CC/C(=C1/C(=O)CC(C)(C)C(C(=O)OC)C1=O)N1CCCC1 (stereo not drawn) | 6.45%
O=C(/C=C/c1ccc(Cl)cc1)NCCc1ccccc1 | 1.1%
O=C(/C=C/c1ccc2c(c1)OCCCO2)c1ccc2ccccc2c1O | 26.6%
O=C(O)CCCCCN1C(=O)C(=O)/C(=C(/O)c2ccccc2)C1c1ccccc1 (stereo not drawn) | -14.1%
CCN1/C(=C/C=C/C=C/c2sc3ccccc3[n+]2CC)Sc2ccccc21 | 70.5% (active)
CCNC(=O)C12CCC(C)(C(=O)O1)C2(C)C (stereo not drawn) | -5.33%
O=C(O)c1ccc(C(=O)C(=O)c2ccccc2)cc1 | -3.75%
COc1ccc(CN(CCC(c2ccccc2)c2ccc(OC(C)C)cc2)C(=O)CCl)cc1OC (stereo not drawn) | 67% (active)
N#C/C(=C/c1ccccc1)C(=O)NCc1ccccc1 | 62.6% (active)
Cc1ccc(N2C(=O)c3ccccc3C2=O)cc1C | -3.44%
CCOC(=O)C(=O)N1CCN(c2ccccc2OC)CC1 | -5.55%

SMILES | inhibition
COc1cc2c(cc1OC)/C(=C/c1ccc(Cl)cc1)C(=O)OC2 | 33.3%
C=CCOc1ccc(C(=O)CC)cc1OC | -3.26%
COc1ccc(-c2c3c(=O)n(C)c(=O)n(C)c3cn2C2CCCCC2)cc1 | 7.04%
CCOc1ccc(N2C(=O)CNC2=S)cc1 | -13.8%
O=C(O)CCSCCC(=O)O | 2.26%
CN1/C(=C\C=Nc2ccccc2)C(C)(C)c2ccccc21 | 14.1%
CNS(=O)(=O)c1ccc(C)cc1 | -16.6%
O=C(O)Cc1ccc(O)c(F)c1 | -5.48%
CC(C)CN1CCN(Cc2ccc(C#CC(C)(C)O)cc2)CC1CCO (stereo not drawn) | 1.45%
CCCCC/C=C\C[C@H](O)/C=C/c1cccc(C[C@H](O)CCCCO)n1 | 62.8% (active)
C=CCn1c(SCC(=O)NC2CCCCC2)nc2ccccc2c1=O | -1.42%
Nc1ccc(-c2nc3ncccc3o2)c(Cl)c1 | -10.8%
COc1ccc(C)cc1S(=O)(=O)Nc1ccc(F)cc1 | 0.68%
COc1cc(/C=C(\C#N)C(=O)N2CCc3ccccc32)ccc1O | 50.3% (active)
COc1ccc(OC(C)C(=O)Nc2ccccc2F)cc1 (stereo not drawn) | 2.02%
CC(C)C[C@H](NC(=O)NC(C)C)C(=O)O | -0.17%
Nc1cc(-c2ccncc2)c[nH]c1=O | 75.3% (active)
COc1ccc(C2C(=O)c3ccccc3C2=O)cc1 | -1.24%
O=C(NC(=S)Nc1ccc(N2CCN(C(=O)c3ccccc3)CC2)cc1)c1cccs1 | 11.4%
CN(C)CCCN1c2ccccc2Sc2ccccc21 | -13%
C/C(=N\NC(=O)c1ccccc1[N+](=O)[O-])c1ccc(Br)s1 | -7.54%
Cc1ccc(-c2nnc(-c3ccc4c(c3)OCO4)o2)cc1 | -9.18%
O=C1c2ccccc2C2(c3ccccc3)NCCN12 (stereo not drawn) | 0.12%
COc1cc(/C=C/C(=O)CC(=O)/C=C/c2ccc(O)c(OC)c2)ccc1O | 47.6%
O=C(O)C1CCN(C(=O)COc2ccc3c4c(c(=O)oc3c2)CCC4)CC1 | -5.81%

SMILES | inhibition
COCCOC(=O)C1=C(N)OC2=C(C(=O)CCC2)C1c1cccnc1 (stereo not drawn) | 0.01%
CCOC(=O)c1c(C)oc2cc(Br)c(OC(C)C(=O)OCC)cc12 (stereo not drawn) | -0.05%
O=c1c(-c2ccc3c(c2)OCCO3)coc2cc(OC3OC(CO)C(O)C(O)C3O)ccc12 (stereo not drawn) | -6.25%
COc1ccccc1C(O)c1nccn1C (stereo not drawn) | -0.96%
COc1c(C=O)c(CCN(C)C(=O)c2ccc(F)cc2)cc2c1OCO2 | 3.02%
Cc1ccc(S(=O)(=O)N[C@@H](Cc2ccccc2)C(=O)CCl)cc1 | 84.4% (active)
COc1ccc(C(=O)/C=C/c2ccc(OC(=O)c3cc(OC)c(OC)c(OC)c3)cc2)cc1 | 40.8%
c1coc(-c2nnc3n2C2(CCCC2)Cc2ccccc2-3)c1 | -2.54%
CCn1cc(CN2N=C(C)CC2c2ccccc2)c(C)n1 (stereo not drawn) | 2.34%
Cn1c(=O)[nH]c(=O)c2c1nc(NCc1ccco1)n2CCCc1ccccc1 | -10%
Nc1cccc(C(=O)O)c1 | -4.68%
O=C(/C=C/c1ccccc1)NC(=O)c1ccccc1O | 12.7%
COc1cc(C(=O)Nc2cccc(-c3nnc(-c4ccco4)o3)c2)ccc1OC(C)=O | -3.44%
CCN(CC)C(=O)c1sc(NC(=O)c2c(OC)cccc2OC)c(C#N)c1C | -4.18%
CC(C)=CCC(C)(C)/C=N/NC(N)=O | -11.2%
COc1ccc2c(c1)C=CC1(O2)N(CCO)c2ccccc2C1(C)C (stereo not drawn) | 50.9% (active)
COc1ccccc1-c1c(C(F)(F)F)oc2cc(OC(=O)c3ccc([N+](=O)[O-])cc3)ccc2c1=O | 29.5%
COc1ccc2oc(=O)c(C(=O)Nc3ccccc3-c3ccccc3)cc2c1 | -5.51%
COc1cccc2c(=O)c(C/C=C(/C)Cl)c(C)[nH]c12 | -0.4%
CCc1ccc(/C=C2\Oc3cc(OC(=O)N4CCOCC4)ccc3C2=O)cc1 | 17.7%
O=C1CCCN1CCCn1cnc2c([nH]c3ccc(F)cc32)c1=O | 1.78%
C/C(=N/N1CCN(Cc2cccc3ccccc23)CC1)c1cccnc1 | -8.01%
COc1ccc([C@H]2[C@H](C(=O)OC(C)(C)C)N3N=Cc4ccccc4C3C23C(=O)c2ccccc2C3=O)cc1OC (stereo partly drawn) | 0.07%
CCN(CC)C(=S)SSC(=S)N(CC)CC | 95.2% (active)
Cc1ccc(S(=O)(=O)NC(=O)Nc2cc(C)ccc2F)cc1 | -7.32%

SMILES | inhibition
CCCC(CCC)C(=O)OC1C[C@H]2CC[C@@H](C1)[N+]2(C)C (stereo partly drawn) | -9.28%
O=C(NCc1ccc(N2CCCC2=O)cc1)c1ccc(F)cc1 | 7.2%
O=C(O)CCCCCCNC(=O)c1cncc(O)c1 | -6.1%
COc1ccc(C2=C(CN(C)C)C(c3ccccc3)c3ccccc3O2)cc1 (stereo not drawn) | 1.13%
N/C(=N\OC(=O)CCCOc1ccc(Cl)cc1Cl)c1ccccn1 | -4.4%
CC(C)=CC/C=C1\CCC(C(=O)O)C(C(=O)O)C1 (stereo not drawn) | 1.14%
CC(=O)OCC1OC(n2ccc(=O)[nH]c2=O)C(O)C1O (stereo not drawn) | -2.69%
COc1ccc(C(=O)/C=C/c2cc(C(=O)O)cc3c2OCOC3)c(O)c1 | 70.3% (active)
O=C(CN1C(=O)/C(=C/c2cccc(Br)c2)SC1=S)Nc1cccnc1 | 52% (active)
COc1ccc(N2CCN(C(=S)NCc3ccccc3)CC2)cc1 | 10.2%
Cc1ccc(S(=O)(=O)Nc2ccc(S(=O)(=O)Nc3cc(C)nc(C)n3)cc2)cc1 | 4.03%
COc1cc(OC)c2c(C)c(Cl)c(=O)oc2c1 | -6.84%
NC(=O)c1c(-c2ccccc2)oc2ccc(O)cc12 | -5.91%
O=C(CCCN1C(=O)/C(=C\c2cccc(Br)c2)SC1=S)Nc1cccnc1 | 28.1%
COCCCN1C(=O)/C(=C\c2cccs2)C(C(=O)OC)=C1C | 0.91%
CCn1c2ccccc2c2cc(CC(N)=O)ccc21 | -7.62%
Cn1c(=O)oc2cc(S(=O)(=O)N3CCc4ccccc4C3)ccc21 | -0.05%
CCOc1ccc(CC2c3cc(OCC)c(OCC)cc3CCN2C(=O)CN2CCN(C)CC2)cc1OCC (stereo not drawn) | -0.88%
O=C(CCCN1C(=O)/C(=C\c2cccs2)SC1=S)Nc1ccccn1 | -1.47%
Cc1ccc2c(c1)C(O)(CC(=O)/C=C/C=C/c1ccccc1)C(=O)N2 (stereo not drawn) | 24.3%
Cc1ccc2c(CC(=O)O)coc2c1 | -6.46%
CC(=O)N/C(=C/c1ccc2c(c1)OCO2)C(=O)NCCO | 2.23%
Cc1ccccc1OCCSc1nc2ncnc(N)c2[nH]1 | -10.3%
